mut p53 react: re-activators of the mutant p53 pathway; SW480 PUMA-promoter luciferase, p53 mutant reactivation; activation, % at 9.98 µM; hit rate 1.5% among 28,000; AID 624151; in the data active = activation above about 52%
ID4 binder: binders of human ID4 protein; hit rate 1.2% among 31,000; AID 624137; calls only; P47928; small molecule microarray, Flag-ID4 binding, fluorescence F/B; call rule not given here;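 note: a binder raises fluorescence above local background on the spot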
Target sequence (P47928 whole entry, looked up): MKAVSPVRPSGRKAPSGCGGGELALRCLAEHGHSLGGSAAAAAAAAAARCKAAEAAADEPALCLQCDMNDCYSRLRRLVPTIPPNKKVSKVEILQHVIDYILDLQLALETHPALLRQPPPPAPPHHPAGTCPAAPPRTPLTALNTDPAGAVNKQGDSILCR
The depositor's hits bear a star; i = inactive; ? = inconclusive; · = not tested or not shown; + = active, no number. Rows were chosen to be rich in hits. Some 2.3% of all compounds tested hit in one or more screens of this group.

SMILES	mut p53 react	ID4 binder
COc1cccc(C(=O)NC(c2ccc(Cl)cc2)c2c(O)ccc3ccccc23)c1 (stereo unspecified)	-9	i
CCN(CC)CCCCC1CCN(CC(=O)N2c3ccccc3C(=O)Nc3cccnc32)CC1	3	+
O=c1cc(CSc2nc3sc4c(c3c(=O)n2Cc2ccco2)CCC4)[nH][nH]1	4	i
C[C@H](CO)N1C[C@H](C)[C@H](CN(C)Cc2cncnc2)Oc2cc(-c3ccncc3)ccc2S1(=O)=O	-8	+
CNC[C@@H]1Oc2ccc(NC(=O)Nc3ccc4c(c3)OCO4)cc2C(=O)N([C@@H](C)CO)C[C@H]1C	5	+
O=C(COc1cccc(-c2cnc3ccccc3n2)c1)c1ccccc1	40	i
Cn1c(SCC(=O)Nc2ccc(Cl)cc2Cl)nnc1-c1ccc(Br)cc1	-7	i
O=C(O)CCN1C(=O)c2cccc3c([N+](=O)[O-])ccc(c23)C1=O	-5	i
C[C@H](CO)N1C[C@H](C)[C@H](CN(C)C)Oc2cc(-c3ccncc3)ccc2S1(=O)=O	9	·
O=C(COc1ccc(Br)cc1)Nc1cccc(-c2nnc(-c3ccccc3)o2)c1	109*	i
Cc1ccc(C(=O)CSc2nc(C)nc3sc4c(c23)CCCC4)cc1	-4	i
CCOC(=O)c1c(NC(=O)c2ccc(C)c(S(=O)(=O)N3CCCCCC3)c2)sc2c1CCC2	-9	i
C=C1CC/C=C(/C(=O)O)C[C@H](O)C2C1CC2(C)C (stereo partly specified)	·	i
O=C(c1ccc([N+](=O)[O-])cc1)n1nc(-c2ccc(Cl)cc2)nc1NCc1ccco1	128*	i
N#Cc1ccccc1NC(=O)COc1ccc(Cl)cc1Cl	13	i
COc1cc(/C=C/c2cc(O)cc(O)c2)ccc1O[C@@H]1O[C@H](CO)[C@@H](O)[C@H](O)[C@H]1O	66*	i
O=C(CSc1nc(Nc2ccccc2)nc(N2CCOCC2)n1)Nc1ccccc1Cl	5	i
CCOc1ccc(Br)cc1C(=O)NCCc1c[nH]c2ccccc12	-14	i
CNC[C@@H]1Oc2ncc(-c3ccccc3)cc2C(=O)N([C@H](C)CO)C[C@@H]1C	5	i
Cc1cccc(OCC(=O)Nc2cccc(-c3nc4ccccc4s3)c2)c1	59*	i
COc1ccc(NC(=O)c2c(-c3ccccc3)csc2NC(=O)CN2CCOCC2)cc1	9	i
COc1ccc(NC(=O)COc2ccc(Br)cc2Cl)c([N+](=O)[O-])c1	26	i
CC(=O)Nc1ccccc1NC(=O)COc1ccc(Cl)cc1Cl	26	i
Cc1scc2c1N(C(=O)CN1CCN(C)CC1)c1ccccc1NC2=O	0	i
COc1ccc2[nH]c3c(OC)ncnc3c2c1	81*	i
SMILES	mut p53 react	ID4 binder
COc1ccc(S(=O)(=O)Nc2ccc(Br)c3cccnc23)c([N+](=O)[O-])c1	-28	i
O=C(Cn1c(=O)oc2ccccc21)Nc1sc2c(c1C(=O)O)CCCC2	3	+
NC(=O)c1c(NC(=O)C(Cc2ccccc2)N2C(=O)c3ccccc3C2=O)sc2c1CCCC2 (stereo unspecified)	-8	+
CNC[C@H]1Oc2ccc(NS(=O)(=O)c3cccs3)cc2CC(=O)N([C@H](C)CO)C[C@H]1C	-4	i
NCCCCCCNC(=O)[C@@H]1C[C@@H]2C(=O)NCC(=O)N2[C@@H]1c1ccc(O)cc1	·	+
CNC[C@H]1Oc2ccc(NC(=O)Nc3ccc4c(c3)OCO4)cc2CC(=O)N([C@@H](C)CO)C[C@@H]1C	3	+
CC(=O)c1cccc(N(CC(=O)Nc2ccc(F)cc2F)S(C)(=O)=O)c1	60*	i
COC(=O)c1cn(CC(=O)Nc2ccccc2C(F)(F)F)c2ccccc12	3	i
CCOC(=O)c1c(NC(=O)c2ccc(C)c(S(=O)(=O)N3CCCCCC3)c2)sc(C)c1C	-5	i
O=C(O)COc1ccc(OCCNC[C@@H](O)COc2ccccc2)cc1	6	+
Cc1ccc(N(C(=O)COc2ccc(C)cc2C)C2C=CS(=O)(=O)C2)cc1 (stereo unspecified)	-2	i
CCOc1ccc(OCCSc2nc(C)cc(=O)[nH]2)cc1	34	i
COC(=O)c1c(C)oc2ccc(N(C(=O)c3ccccc3)S(=O)(=O)c3cccs3)cc12	-5	i
O=C(O)C(Cc1ccccc1)N1C(=O)c2ccccc2C1=O (stereo unspecified)	65*	i
O=C(NCc1ccco1)c1ccc(NC(=O)c2ccco2)cc1	44	i
O=C(OCc1cccc([N+](=O)[O-])c1)c1ccc(NC(=O)c2ccco2)cc1	70*	i
Cc1cc(C)nc(N(C#N)C(C(=O)c2ccccc2)c2ccccc2)n1 (stereo unspecified)	4	i
CCc1ccccc1OCC(=O)Nc1cc(OC)ccc1OC	93*	i
Cn1c(SCC(=O)Nc2ccccc2C(F)(F)F)nnc1-c1ccc(F)cc1	9	i
COc1ccc([N+](=O)[O-])cc1NC(=O)COc1ccc(C(C)(C)C)cc1	?	i
CN(C)C(=O)[C@]1(CCS(=O)(=O)c2ccccc2)N=C(c2ccc(OCCCO)cc2)O[C@@H]1c1ccccc1	·	+
CN(C)CCCCNC(=O)[C@@H]1C[C@@H]2C(=O)NCC(=O)N2[C@@H]1c1ccc(O)cc1	·	i
CCCC(=O)n1nc(-c2ccccc2)nc1NCc1ccco1	50	i
COc1ccc(NC(=O)C(Cc2ccccc2)N2C(=O)c3ccccc3C2=O)cc1 (stereo unspecified)	3	i
Cc1c(NC(=O)CN(c2cccc(F)c2)S(C)(=O)=O)c(=O)n(-c2ccccc2)n1C	4	i
SMILES	mut p53 react	ID4 binder
O=C(NCc1ccco1)C1OCCc2ccccc21 (stereo unspecified)	6	i
COc1cc2c3cc1Oc1c(OC)c(OC)cc4c1[C@@H](Cc1ccc(OC(=O)c5ccc([N+](=O)[O-])cc5)c(c1)Oc1ccc(cc1)C[C@@H]3N(C)CC2)N(C)CC4	-2	+
Cc1ccc(Cl)cc1N(CC(=O)Nc1ccc(C(F)(F)F)cc1)S(C)(=O)=O	-11	i
COc1ccc(-c2ccc3c(c2)O[C@@H](CN(C)C(=O)Nc2ccccc2F)[C@@H](C)CN([C@H](C)CO)S3(=O)=O)cc1	-18	·
CC(C)c1ccc2oc(-c3ccc(Cl)c(NC(=O)COc4ccc([N+](=O)[O-])cc4)c3)nc2c1	-13	i
O=C(COc1ccc(Cl)cc1CO)Nc1ccccc1F	128*	i
O=C(O)COc1cccc(-c2nc3ccccc3s2)c1	-43	i
COc1ccc(C2CC(=O)c3ccc(OC)cc3O2)cc1 (stereo unspecified)	97*	i
COc1cc(S(=O)(=O)n2cnc3ccccc32)c(OC)cc1Cl	-2	i
Oc1c(C(Nc2ccccn2)c2cccc(F)c2)cc(Cl)c2cccnc12 (stereo unspecified)	-55	i
Cc1ccc(N(CC(=O)Nc2c(C)n(C)n(-c3ccccc3)c2=O)S(C)(=O)=O)cc1Cl	-17	+
Cc1ccc2nc(-c3cccnc3)cc(C(=O)Nc3sc4c(c3C(N)=O)CCCCCC4)c2c1	-5	i
COC(=O)CCCCCCC(=O)Nc1ccc(C2OC(CSc3ccccn3)CC(c3ccccc3)O2)cc1 (stereo unspecified)	·	i
CC(=O)Nc1ccc(C(=O)Nc2ccc(OCC(=O)O)cc2)cc1	-4	i
